Values joined by “and” are separate entries in the source; they are usually repeats but may differ in a detail not shown here. Equal entries are not always repeated. Values without a mark were called inactive. Records with an inconclusive call do not appear. Active and inactive are the calls of the source. Unless noted, calls follow the shape of the dose curve; as a rule, active = well fitted curve in the direction sought with a large enough effect; inconclusive = small, poorly fitted or top-dose-only effect, or another doubt; inactive = no such curve, though single readings can be large; an effect the other way counts as inactive or inconclusive.

Test [1] is described as follows: Cell Viability - MRC5 (AID 434; calls by dose curve;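 also: potency is read from the fitted curve at half-maximal effect; cells exposed to compound for 40 hours at 37 °C; potency reflects cytotoxicity seen as loss of intracellular ATP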). Particulars: MRC5 lung fibroblast viability, qHTS. Summed up: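 ATP luminescence read-out (CellTiter-Glo, 20 min RT) after 40 hr, 37 °C compound exposure of 1500 MRC5 cells/well. Data normalized to DMSO (basal) and 100 uM tamoxifen (100% inhibition); AC50 from standard Hill equation.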
(In general: In qHTS, concentration-response curves come from the screen itself.)

Test [2] is described as follows: Cell Viability - HUV-EC-C (AID 542).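 Also: cells exposed to compound for 40 hours; nearly all actives have a fitted effect of over 35% in size.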 Also: potency is read from the fitted curve at half-maximal effect. Particulars: HUV-EC-C endothelial cell viability, qHTS; series mostly up to 92.2 µM. Summed up:
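Cells were seeded at 1000 per well and incubated 5 hr at 37 °C before compound addition. After 40 hr at 37 °C, CellTiter-Glo reagent was added for 20 min and luminescence read. AC50 values came from Hill-equation modelling.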

The nature of test [3]: Cellular Toxicity (caspase-3) HepG2 (AID 654).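 Also: cells exposed to compound for 16 hours before reading; 0% = DMSO alone and 100% = caspase signal from 100 µM tamoxifen.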 Particulars: HepG2 caspase-3 activation, luminescence; series mostly up to 92.2 µM. The gist of the method:
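Caspase 3/7 activation in HepG2 is measured as rising luminescence after a 16 hr treatment at 37 °C. Values are scaled between DMSO basal and 100 uM tamoxifen, and AC50 is fitted with the Hill equation.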

Test [4] is described as follows: Cellular Toxicity (caspase-3) HUV-EC-C (AID 656). Particulars: HUV-EC-C cells, caspase-3 activation (apoptosis); series mostly up to 92.2 µM. Summed up: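 Read-out: luminescence proportional to caspase 3/7 activity, measured 20 min after adding Caspase-Glo 3/7 reagent. Cells (HUV-EC-C) had received compound for 16 hr at 37°C. Increases relative to DMSO and 100 uM tamoxifen gave concentration-response AC50 values.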

A short description of test [5]: Cellular Toxicity (caspase-3) MRC-5 (AID 659). Conditions: MRC-5 cells, luminescence, normalized: DMSO 0%, 10 µM staurosporine 100%; series mostly up to 91.7 µM. Summed up:
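MRC-5 fibroblasts, 1500/well; 16 h cpd, 37 °C; Caspase-Glo 3/7, 1 h RT; lumi read. Norm: DMSO = 0%, 10 uM staurosporine = 100%. Hill-fit AC50 from qHTS conc-response.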

Test [6] can be described thus: Cellular Toxicity (caspase-3) SK-N-SH (AID 661). Particulars: SK-N-SH caspase-3 activation, qHTS, DMSO as zero, staurosporine as full; series mostly up to 91.7 µM. Summed up: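 Cells were seeded and incubated 5 hr at 37 °C, dosed with compound over a concentration range for 16 hr, then given Caspase-Glo 3/7 reagent for 1 hr at room temperature before luminescence reading.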

Test [7] is described as follows: Cellular Toxicity (caspase-3) Hek293 (AID 664).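 Also: cells exposed to compound for 16 h at 37 °C before readout.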 Particulars: HEK293 caspase-3 activation, DMSO = 0%, 100 µM tamoxifen = 100%; at 92.2 µM (top of the series). The gist of the method: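 qHTS, HEK293 (human embryonic kidney), 16 h cpd exposure in complete medium. Caspase-3/7 activation = luminescence increase; normalized to DMSO/100 uM tamoxifen; Hill-fit AC50.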
Test [8] is described as follows: Cellular Toxicity (caspase-3) N2a (AID 665).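 Also: compound exposure lasted 16 h at 37 °C before readout.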 Conditions: N2a cells, luminescence, normalized: DMSO 0%, 10 µM staurosporine 100%; series mostly up to 92.2 µM. The gist of the method:
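Caspase-3/7 activation, measured as increased luminescence from aminoluciferin release, is quantified in mouse N2a cells exposed to compounds for 16 h. Values are normalized to DMSO and 10 uM staurosporine, with AC50 derived by Hill modelling.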

A short description of test [9]: Cellular Toxicity (caspase-3) NIH 3T3 (AID 666).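 Also: caspase signal read after 16 h compound exposure; 0% = DMSO basal and 100% = 100 µM tamoxifen stimulation.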 Particulars: NIH 3T3 caspase-3 activation, apoptosis/toxicity, 0% DMSO, 100% is 100 µM tamoxifen; series mostly up to 92.2 µM. Summed up:
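Cells were plated at 1000 per well and incubated 5 hr at 37°C, then compound was added for 16 hr. Caspase-Glo 3/7 reagent followed for 20 min at room temperature before luminescence was read.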

Test [10] is described as follows: Cellular Toxicity (caspase-3) Renal Proximal Tubule (AID 667).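 Also: cells exposed to compound for 16 hours at 37 °C before detection.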 Particulars: renal proximal tubule cells, primary cells freshly taken from rat; Potency: caspase-3 activation; series mostly up to 91.7 µM. The gist of the method:
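In qHTS format, rat primary proximal tubule cells seeded at 1000 per well are exposed to compounds for 16 hours at 37 °C. An increase in Caspase-Glo 3/7 luminescence indicates caspase activation.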

The nature of test [11]: MultiTox-Fluor Cytotoxicity Assay - LYMP1-001 - Dead Cells (AID 946). Also: potency is read from the fitted curve at half-maximal effect. Particulars: LYMP1-001 lymphoblastoid cells, dead-cell protease fluorescence; series mostly up to 92.2 µM. Summed up:
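LYMP1-001 lymphoblastoid cells (2500/well) treated 16 h at 37 C. Dead-cell protease cleavage of bis-AAF-R110 read at Ex/Em 485/520. Normalized to DMSO and 15 uM tetraoctylammonium bromide; AC50 from Hill fits.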

A short description of test [12]: MultiTox-Fluor Cytotoxicity Assay - LYMP1-003 - Dead Cells (AID 961). Also: nearly all actives have a fitted effect of over 70% in size. Also: potency is read from the fitted curve at half-maximal effect. Particulars: LYMP1-003 lymphoblastoid cells, dead-cell protease fluorescence; series mostly up to 92.2 µM. Summed up:
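LYMP1-003 human lymphoblastoid cells (2500/well) exposed to compound 16 h at 37 C in complete medium; dead-cell protease read with bis-AAF-R110 fluorescence (Ex/Em 485/520) after 60 min at room temperature. Normalized to DMSO and 15 uM tetraoctylammonium bromide; AC50 from Hill fit.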

Test [13] in a line: MultiTox-Fluor Cytotoxicity Assay - LYMP1-003 - Live Cells (AID 962). Also: potency is read from the fitted curve at half-maximal effect. Particulars: LYMP1-003 lymphoblastoid cells, MultiTox-Fluor live-cell protease fluorescence; series mostly up to 92.2 µM. The gist of the method:
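Acute cytotoxicity is scored as a drop in live-cell protease activity in human lymphoblastoid LYMP1-003 cells after 16 hr compound exposure at 37 C. AC50 values come from Hill-equation modelling of concentration-response data.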

Test [14] in a line: Cell Viability - LYMP1-003 - Assay at 24 hr (AID 963).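 Also: plate controls were DMSO only for no effect and tetraoctylammonium bromide positive control for full effect.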 Conditions: LYMP1-003 lymphoblastoid cell viability; series mostly up to 92.2 µM. The gist of the method:
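Cytotoxicity is scored as a concentration-dependent fall in ATP-linked luciferase signal in human lymphoblastoid LYMP1-003 cells treated 24 hr at 37 C in complete culture medium.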

Test [15] in a line: Cell Viability - LYMP1-002 - Assay at 24 hr (AID 993). Also: potency is read from the fitted curve at half-maximal effect. Particulars: LYMP1-002 lymphoblastoid cells viability; series mostly up to 92.2 µM. The gist of the method: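 Acute toxicity is measured as concentration-dependent loss of cellular ATP in a human lymphoblastoid line (Coriell LYMP1-002) after 24 h treatment in complete medium. ATP is quantified by luciferase luminescence and AC50 derived by Hill modelling.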

Test [16] can be described thus: qHTS Assay for Identification of Small Molecule Inducers of Hypoxia Response (AID 2120; active = well fitted curve in the direction sought with a large enough effect in the signal ratio, with a control signal flat, not every such curve was filed as active; the % refers to the signal ratio; also: 0% is about no effect). Conditions: hypoxia response reporter cells, beta-lactamase ratio readout; series mostly up to 104 µM. Summed up: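 Cell-based qHTS for reporter induction: hypoxia response element controlled beta-lactamase in ME-180 cells. Compounds incubated 17 h at 37 degrees C; activity from blue/green (460/530 nm) ratio, inducers ranked by AC50.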

For test [17], the target named is Peroxisome proliferator-activated receptor alpha (Homo sapiens) (UniProt Q07869). The test is described as follows: qHTS assay for small molecule agonists of the peroxisome proliferator-activated receptor alpha (PPARalpha) signaling pathway (AID 651778). Also: potency is read from the fitted curve at half-maximal effect. As to max response: % of control where 0% means no effect. Conditions: PathHunter PPARalpha complementation, chemiluminescence, 6 h; max response: hits give high values. The gist of the method:
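Enzyme-fragment complementation assay in which ligand-bound PPARalpha translocates and forms an active enzyme that generates chemiluminescence. Cells were plated overnight, exposed to compound for 6 hr at 37 C, and then given detection reagent for 60 min at room temperature.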

The nature of test [18]: qHTS assay for small molecule agonists of the antioxidant response element (ARE) signaling pathway measured by Nrf2-dependant transcriptional activity - cell viability counter screen (AID 720653; active = well fitted curve in the direction sought with a large enough effect in the repeat runs; an effect the other way counts as inactive or inconclusive; also: % is scaled to controls: 0 for no effect and ±100 for the full control effect). Particulars: ARE-bla HepG2 viability, CellTiter-Glo ATP luminescence, 16 h; max response: hits give low values. The gist of the method:
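ARE-bla HepG2 cells treated with compounds for 16 h at 37C; this counter screen measures viability as intracellular ATP by CellTiter-Glo luminescence after 30 min at room temperature.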

A short description of test [19]: qHTS assay for cell viability of HEK293 cells (AID 743288). Also: nearly all actives have a fitted effect of over 50% in size. Also: potency is read from the fitted curve at half-maximal effect. As to max response: % is scaled to controls: 0 for no effect and ±100 for the full control effect. Conditions: ATP luminescence (CellTiter-Glo), 18 h; max response: hits give low values. The gist of the method:
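Quantitative high-throughput screen: compounds were pinned onto parental HEK293 cells (2,000 per well) after a minimum 5 h settling at 37 C, incubated 18 h at 37 C, and intracellular ATP measured by luciferase luminescence.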

Test [20] in a line: qHTS assay for cell viability of the p53RE-bla HCT-116 cell line (AID 743292). Also: % is scaled to controls: 0 for no effect and ±100 for the full control effect; nearly all actives have a fitted effect of over 55% in size. Particulars: p53RE-bla HCT-116 viability, ATP luminescence, 16 h; series mostly up to 95 µM. Summed up: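 HCT-116 p53RE-bla cells seeded 4,000/well; 5 h at 37 C; compound (DMSO) added; 16 h at 37 C; CellTiter-Glo added, 30 min RT; luminescence read.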

Sequence of Peroxisome proliferator-activated receptor alpha (Homo sapiens) (Q07869 whole entry, looked up, the tested form may be a part): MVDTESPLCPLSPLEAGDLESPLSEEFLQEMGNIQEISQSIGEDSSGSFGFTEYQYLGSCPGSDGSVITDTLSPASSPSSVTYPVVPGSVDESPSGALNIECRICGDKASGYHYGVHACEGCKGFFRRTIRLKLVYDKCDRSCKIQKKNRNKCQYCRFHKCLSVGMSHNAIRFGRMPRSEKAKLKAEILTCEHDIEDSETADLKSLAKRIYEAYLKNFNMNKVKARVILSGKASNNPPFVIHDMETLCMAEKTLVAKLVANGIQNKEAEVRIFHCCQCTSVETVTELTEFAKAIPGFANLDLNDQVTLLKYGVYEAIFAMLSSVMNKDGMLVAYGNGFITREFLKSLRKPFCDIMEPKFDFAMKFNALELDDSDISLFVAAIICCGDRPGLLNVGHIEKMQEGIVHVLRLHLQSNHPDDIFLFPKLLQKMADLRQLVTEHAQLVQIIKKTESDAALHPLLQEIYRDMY

For the compound `O=C(O)c1ccc([N+](=O)[O-])cc1`, the Potency in test [1] is greater than 92 µM. For the same compound, the Potency entry in test [2], in test [3], in test [4], in [10], in [11] and in [12] was “inactive” throughout. The Potency entry in test [13], in test [14], in test [15], in test [16] and in [20] was “inactive” each time. The outcome in [5], in [6], in test [8] and in test [9] was inactive. Further, in test [7], the caspase-3 activation was 10.3%. Further, the max response was -2.26% and 0.632% in test [17]; -7.35% and -20.8% in [18]; -3.6% and -1.43% in test [19].

Regarding `Nc1cc(C(=O)O)c(O)c(S(=O)(=O)O)c1`, the Potency in test [1] is greater than 92 µM. Further, the Potency result in test [2], in test [3], in test [4], in test [10], in [11] and in test [12] was “inactive” each time. Further, the Potency entry in test [13], in test [14], in test [15], in [16] and in [20] was “inactive” throughout. Besides, the compound was classed as inactive in test [5], in test [6], in test [8] and in test [9]. Moreover, the caspase-3 activation in [7] is 0.407%. Moreover, the max response in [17] was -5.08%; in test [18] it was 2.52%; in [19], -1.32%.

For `CCCCCCCCOc1ccc(C(=O)O)cc1`, the Potency in test [1] was greater than 92 µM; in test [17] it was 7.08 µM (active). In addition, the Potency entry in [2], in test [3], in test [4], in test [10], in test [11] and in test [12] was “inactive” throughout. Moreover, the Potency entry in test [13], in [14], in test [15], in test [16] and in [20] was “inactive” in each case. The compound was classed as inactive in test [5], in test [6], in [8] and in test [9]. Besides, the caspase-3 activation in [7] is -2.79%. Moreover, the max response in [18] was -6.08%; in test [19] it was 8.21%.

Consider `C/C=C/C=C/C=O`, for which, in [1], the Potency was greater than 92 µM. Also, the Potency result in test [2], in test [3], in [4], in test [10], in [11] and in test [13] was “inactive” each time. Also, the Potency entry in test [14], in [15], in test [16] and in [20] was “inactive” throughout. The compound was classed as inactive in test [5], in test [6], in test [8] and in test [9]. Moreover, the caspase-3 activation in test [7] was 29%. Further, the results for the max response in test [17], in [18] and in test [19] were -0.84%, -19.3% and -1.13%, respectively.

In the case of `Cc1cc(-c2ccc(N=Nc3cc(S(=O)(=O)O)c4ccccc4c3N)c(C)c2)ccc1N=Nc1cc(S(=O)(=O)O)c2ccccc2c1N`, the Potency was greater than 92 µM in [1] and 25.1 µM (active) in test [2]. Besides, the Potency result in test [3], in test [4], in test [10], in test [11], in [13] and in [14] was “inactive” in each case. Moreover, the Potency entry in test [15] and in test [16] was “inactive” in each case. The outcome in [5], in test [6], in test [8] and in test [9] was inactive. Besides, in test [7], the caspase-3 activation was -4.55%. Besides, the max response in [17] is -11.9%; in test [18] it was -27.3%.

With `C=C1CC[C@H](O)C/C1=C/C=C1\CCC[C@]2(C)[C@@H]([C@H](C)CCCC(C)C)CC[C@@H]12`, the Potency in [2] was 39.8 µM (active); in test [11], 39.8 µM (active); in test [12], 39.8 µM (active); in test [13], 50.1 µM (active); in test [15] it was 50.1 µM (active); in [19], 44.7 µM (active). Further, the Potency entry in [3], in test [4] and in test [16] was “inactive” in each case. Besides, the result in test [5], in test [8] and in test [9] was inactive. In test [7], the caspase-3 activation is 173% (active). The max response in test [17] is -0.403%; in [18], -9.05%.

The values above are taken from PubChem BioAssay (NCATS).
